Rows were chosen to be rich in hits. Some 17% of all compounds tested hit in one or more screens of this group.
ClpP mod = qHTS Assay for Activators of ClpP | ATP-dependent Clp protease proteolytic subunit (Bacillus subtilis (strain 168)), P80244 | 340,000 compounds, 1.9% hits | purified B. subtilis ClpP, FRET peptide cleavage, 20 min | Potency, µM (titrated, usually from 57.5 µM); active = well fitted falling curve with a large enough effect; inconclusive = small, poorly fitted or top-dose-only effect; inactive = no such curve, though single readings can be large or run the other way; note: the source files actives as falling curves though it sought activators and does not explain the sign; nearly all actives have a fitted effect of over 65% in size
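Buffer: 100 mM Tris/HCl pH8, 100 mM KCl, 0.05% low protease BSA, 2.5% glycerol, 0.01% Tween-20. ClpP 10 microg/mL final; 20 min RT; delta FRET normalized to ADEP and DMSO controls.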
TDP1 block = TDP1 (human) enzyme inhibition. Potency, µM (highest dose often 130 µM), hits mostly inhibitors. recombinant TDP1, AlphaScreen DNA substrate cleavage. AID 485290. Q9NUW8. 350,000 compounds, 0.28% hits; note: nearly all actives have a fitted effect of over 40% in size
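Tdp1 1 nM final; 15 min RT w/ cpd; substrate 15 nM, 5 min; beads 10 ug/ml, 10 min; AlphaScreen read. Neg ctrl: no enzyme.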
TDP1 cell CPT = growth inhibition of DT40 Tdp1-/-;hTDP1 cells with camptothecin (screen for TDP1 inhibitors). chicken DT40 Tdp1-/-;hTDP1 cells + 20 nM CPT, ATP luminescence, 48 h. 420,000 compounds, 12% hits. Potency, µM (highest dose often 46.2 µM), hits mostly inhibitors. AID 686979; note: nearly all actives have a fitted effect of over 55% in size
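Chicken DT40 Tdp1-/- cells complemented with human TDP1, 400 cells/well, exposed to compounds plus 20 nM camptothecin for at least 48 h at 37 C; viability read as ATP content by CellTiter-Glo luminescence.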
DT40 TDP1 no CPT = qHTS for Inhibitors of human tyrosyl-DNA phosphodiesterase 1 (TDP1): qHTS in cells in absence of CPT. DT40 Tdp1-/- hTDP1 cells, no CPT, ATP luminescence, 48 h. Potency, µM (titrated, usually from 46.2 µM), hits mostly inhibitors. 420,000 compounds, 15% hits; note: nearly all actives have a fitted effect of over 55% in size
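Readout: luminescence from CellTiter-Glo after 30 min in the dark at RT. Cells: DT40 Tdp1-/- with stable hTDP1, 400/well. Exposure: compounds alone, ≥48 hr, 37 °C.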
Of the large screens only hits and unclear results are named; the others gave an inactive call. Unless noted, calls come from the whole dose curve; as a rule, active = well fitted curve in the direction sought with a large enough effect; inconclusive = small, poorly fitted or top-dose-only effect, or another doubt; inactive = no such curve, though single readings can be large; an effect the other way counts as inactive or inconclusive.

O=C(c1cccs1)N1CCCN(c2ncnc3scc(-c4ccccc4)c23)CC1	TDP1 cell CPT inconclusive, DT40 TDP1 no CPT inconclusive (no result: ClpP mod)
CSc1nc(N)nc2c1ncn2CC(=O)N[C@H](C)c1cccc2ccccc12	ClpP mod inconclusive, TDP1 cell CPT inconclusive, DT40 TDP1 no CPT inconclusive
COC(=O)c1ccc(C[n+]2ccccc2)cc1	none (no result: TDP1 block)
CCCCNc1nc(C)nc2c1nc(-c1ccccc1)n2CCCN(C)C	none (no result: ClpP mod, TDP1 cell CPT, DT40 TDP1 no CPT)
CC(NC(=O)c1ccc(F)cc1)c1ccc2c(c1)CCCC2 (centres undefined)	ClpP mod inconclusive, TDP1 cell CPT 20.6µM, DT40 TDP1 no CPT 13µM
CCS(=O)(=O)N1Cc2cc(C(=O)NCCOC)nc(-c3cccc(-c4ccncc4)c3)c2[C@H]1CCO	none (no result: TDP1 block)
CCCN(CCC)CCNC(=O)C1CCN(c2nc3ccc(CC)cc3s2)CC1	TDP1 cell CPT 8.2µM, DT40 TDP1 no CPT 6.5µM
CC(=O)c1cccc(-c2ccnc3c2CC(C(=O)Nc2ccc(C(C)C)cc2)O3)c1 (centres undefined)	TDP1 cell CPT 23.1µM, DT40 TDP1 no CPT 10.3µM (no result: TDP1 block)
CCOc1ccc(-n2c(SCC(=O)N3CCC(C)CC3)nc3c([nH]c4ccccc43)c2=O)cc1	TDP1 cell CPT 2.1µM, DT40 TDP1 no CPT 5.2µM
CCc1ccccc1NC(=O)CSc1nc2ccccc2nc1N1CCOCC1	DT40 TDP1 no CPT inconclusive (no result: TDP1 block)
CCc1nc2ccc(C(=O)NCCCn3ccnc3)cn2c1N(CC)C(=O)NCCc1ccccc1	none (no result: TDP1 block)
Cc1nnc(NC(=O)C(C)Sc2nnc(CNC(=O)c3ccccc3F)n2C)s1 (centres undefined)	none (no result: ClpP mod)
CCNC(=O)C/C(C)=N/NC(=O)C(=O)Nc1ccc(CC)cc1	none
CCCc1nc2ccc(Br)cn2c1Cc1cccc(Cl)c1	TDP1 cell CPT 6.5µM, DT40 TDP1 no CPT 4.6µM (no result: TDP1 block)
Cc1ccccc1NC(NC(=O)c1cccnc1)C(Cl)(Cl)Cl (centres undefined)	ClpP mod 13µM, TDP1 cell CPT inconclusive, DT40 TDP1 no CPT inconclusive
CCOCCCNC(=O)CCc1ccc(-n2cnc3cccnc32)cc1	none (no result: ClpP mod, TDP1 block)
O=C(C[N+]1(CCc2ccccc2)CCOCC1)c1ccccc1	none (no result: TDP1 block)
CCO[C@H]1OC(C(=O)NCc2nc3ccccc3[nH]2)=C[C@@H](c2ccccc2)[C@@H]1CCCO	TDP1 cell CPT inconclusive, DT40 TDP1 no CPT inconclusive
O=C(NCc1ccccc1)C(c1ccc(C(F)(F)F)cc1)N1CCN(CCN2CCOCC2)CC1 (centres undefined)	none (no result: TDP1 block)
CCOC(=O)CN(c1ccccn1)S(=O)(=O)c1ccccc1	ClpP mod 32µM
NC(=O)C1CCN(C(=O)c2ccc(NC(=O)c3nsc4ccccc34)cc2)CC1	TDP1 cell CPT inconclusive, DT40 TDP1 no CPT inconclusive
N#CC1=C(N)Oc2cc(N)ccc2C1c1ccccc1Cl (centres undefined)	TDP1 cell CPT inconclusive, DT40 TDP1 no CPT inconclusive (no result: TDP1 block)
O=C(NC1CCCCC1)C(c1ccccn1)N(C(=O)Cc1cccs1)c1ccc(Cl)cc1 (centres undefined)	TDP1 cell CPT 29µM, DT40 TDP1 no CPT inconclusive
CCN(CC)S(=O)(=O)c1ccc2[nH]cc(C(=O)NCCCN3CCCCC3)c(=O)c2c1	ClpP mod 28µM
COc1cc(C(=O)OCC(=O)N2CCCCCC2)c([N+](=O)[O-])cc1OC	TDP1 cell CPT inconclusive
O=c1[nH]c(SCc2ccc(F)cc2Cl)nc2ccccc12	DT40 TDP1 no CPT 21µM (no result: ClpP mod)
COc1ccc(/C=C/C(=O)c2ccc(NC(=O)c3cccs3)cc2)cc1OC	TDP1 cell CPT 18µM, DT40 TDP1 no CPT 23µM
O=C(c1cc(-c2ccncc2)nc2ccccc12)N1CCN(c2ccccc2O)CC1	TDP1 cell CPT inconclusive, DT40 TDP1 no CPT inconclusive
CC1=CC(C)(C)N(C(=O)c2ccccc2)c2ccc(C)cc21	TDP1 cell CPT 14.6µM, DT40 TDP1 no CPT 23.1µM
Brc1cccc(-c2nc3ccc(Br)cn3c2Cc2ccccc2)c1	TDP1 cell CPT inconclusive, DT40 TDP1 no CPT inconclusive (no result: TDP1 block)

Screens as filed in PubChem BioAssay.
